PubChem BioAssay (NCI)
Values joined by “and” are separate entries in the source; they are usually repeats but may differ in a detail not shown here. Identical values can stand only once. Compounds without any hit were thinned out: in the full panel of roughly 83,000, 20% have a hit.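 Method: cells in 96-well plates; compound added at one concentration; 48 h incubation; percent growth measured; values under 10 scored active.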 Values without a mark were called inactive. Active and inactive are the calls of the source.

What follows are molecules tested on MDA-MB-468 breast (assay: NCI-60 one-dose screen, 48 h (100 = growth as untreated, 0 = no growth, -100 = all killed)). Conditions: 10 µM unless noted.
`NCCn1cc(-c2nc(-c3c[nH]c4ncccc34)cs2)c2ccccc21` showed a growth of 40.5%.
Work on `COc1cc(Cl)cc(-c2nn(-c3cccc(NC(=O)c4ccc(N5CCOCC5)c(C(F)(F)F)c4)c3)cc2-c2ccncc2)c1` yielded a growth of 50.2%.
`ClCC1(Cn2cnc3c(Cl)nc(Cl)nc32)COC1` showed a growth of 19.4%.
For `COc1c(B(O)O)cccc1-c1nc2c(F)cc3n[nH]c(C)c3c2c2c1CCCC2`, the growth was -7.26% (active).
`N#CC1=C(N)Oc2c(ccc3ccccc23)C1c1cc(=O)oc2ccc(Cl)cc12` (stereo not given) gave a growth of 62%.
With `Cc1c(Cl)cccc1N=C=S` the growth was 97.8%.
With `COc1cc(-c2nc(-c3ccccc3)c(-c3ccccc3)[nH]2)cc(OC)c1O` the growth was -49.2% (active).
For `O=C(COc1ccc(/C=C2\Cc3ccc(Cl)cc3C2=O)cc1)Nc1nc2ccccc2s1`, the growth was 109%.
With `OC1CC2c3ccccc3C1c1ccccc12` (stereo not given) the growth was 111%.
`CN1CCN(Cc2ccc(NC(=O)c3cncc(C#Cc4cnc5ccc(O[C@H]6CCOC6)nn45)c3)cc2C(F)(F)F)CC1` was tested, and the growth was -59.7% (active).
Work on `CN1CCN(c2ccc(Nc3nc(NCCNS(=O)(=O)c4ccc(Cl)cc4)c4sccc4n3)cc2)CC1` yielded a growth of 93%.
`COc1cccc(CCC(=O)c2cc3c(N)c(C(=O)Nc4ccccc4)sc3nc2C)c1` was tested, and the growth was 25.2%.
For `COc1ccc2[nH]cc(/C=C3/C(=O)Nc4ccc(F)cc43)c2c1`, the growth was 79.1%.
For `CCN(CC)c1ccc(NC(C(=O)c2ccccc2)c2ccccc2)cc1` (stereo not given), the growth was 1.41% (active).
With `O=C(CNc1c(Cl)cccc1Cl)Nc1ccc(-c2nc3ccccc3s2)cc1` the growth was -7.4% (active).
With `Cc1cc(N2CCCCC2)nc(N(CCNc2ccnc3cc(Cl)ccc23)Cc2ccco2)n1` the growth was -0.362% (active).
With `COc1ccc(NC(=O)Nc2ccc(-c3ccc(OC)c(OC)c3)nc2C)cc1` the growth was 83%.
For `C/C(=N\NC(=O)CSc1nc2ccccc2c(=O)n1Cc1ccc(S(N)(=O)=O)cc1)c1ccc(F)cc1`, the growth was 114%.
In the case of `CC(C)(C)CC(C)(C)Nc1c(-c2ccncc2)nc2cnccn12`, the growth is reported as 87.5%.
`CC(C)(C)[Si](C)(C)OC1[C@@H](O[Si](C)(C)C(C)(C)C)[C@@H](CNC(=O)NC(=O)NC(=O)CCl)O[C@H]1n1cnc2c(NC(=O)Nc3ccccc3)ncnc21` (stereo not given in full) gave a growth of 106%.
`CCN(CC)CC#CCOC(=O)[C@]1(C)CCC[C@@]2(C)[C@H]1CC(C=O)=C1C=C(C(C)C)CC[C@@H]12` showed a growth of 41.5%.
For `Cc1cc[n+](CCCCCCCCCC[n+]2ccc(C)cc2)cc1`, the growth was 6.78% (active).
For `O=C(CCN1C(=O)/C(=C/c2ccc(O)cc2)SC1=S)Nc1ccccc1`, the growth was 100%.
With `CCCCOC1NC(=O)NC(=O)C1(F)C(=O)OCC` (stereo not given) the growth was 93.8% and 101%.
For `CCCCCCCN(CCCCCCC)C(=N)c1ccc(OC)c2ccccc12`, the growth was -85% (active).
`N#CC(Cc1cccc2ccccc12)c1cc2ccccc2[nH]1` (stereo not given) showed a growth of 93.2%.
`Nc1nc(SN=Nc2ccc(S(N)(=O)=O)cc2)c2[nH]cnc2n1` was tested, and the growth was -9.35% (active).
Molecule `S=C1CC(=S)NC(=S)N1` has a growth of 95.8%.
With `COc1ccc(/C=C2\CCCC3=C2NC(C)=NC3c2ccc(OC)c(OC)c2)cc1OC` (stereo not given) the growth was -10.3% (active).
Work on `CC(C)NCCCCCNc1cc(O)cc2cccnc12` yielded a growth of 18.6%.
For `NC(=NCCCOc1ccc(F)cc1)Nc1ccc(Cl)c(Cl)c1`, the growth was 41%.
Work on `O=C(O)c1ccc(-n2cc(CNc3cc(F)c(F)c(F)c3)c(-c3ccc(F)cc3)n2)cc1` yielded a growth of 115%.
`CC(C)[C@@H]1CC[C@@H]2[C@@H]1[C@H](OC(=O)/C=C/c1ccccc1)[C@]1(C(C)C)C[C@@H](OC(=O)CO)[C@@]2(C)O1` showed a growth of 113%.
Work on `CC(=O)Nc1ccc(C(=O)Nc2cc(-c3ccccc3)ccc2N)cc1` yielded a growth of 110%.
With `C=CCN1C(=O)/C(=c2\sc3n(c2=O)NC2C(N=3)N(CC)C(=O)N2CC)c2ccccc21` (stereo not given) the growth was 44.6%.
Molecule `CCCCn1c(=O)c(-c2cc(-c3ccc(Cl)cc3)nc(-c3ccc(Cl)cc3)c2)cc2cc(Cl)ccc21` has a growth of 108%.
Molecule `COc1cc(C2c3cc(OC(C)=O)c(OC)cc3CC3C(=O)OCC32)ccc1OC(C)=O` (stereo not given) has a growth of 96%.
`COC(=O)[C@]12CC[C@@H](C)[C@H](C)[C@@H]1C1=CC[C@@H]3[C@@]4(C)C[C@@H](O)[C@H](O)[C@@](C)(CO)C4=CC[C@@]3(C)[C@]1(C)CC2` was tested, and the growth was -66.4% (active).
With `N=C(N)c1ccc(-c2ccc(-c3ccc(Cl)c(Cl)c3)s2)nc1` the growth was -65.4% (active).
For `COc1cc(-c2cc(-c3ccc(Nc4ccnc5cc(Cl)ccc45)cc3)nc(N3CCOCC3)n2)cc(OC)c1OC`, the growth was -43.9% (active).
